Screening results: PubChem, several laboratories
Only some compounds are listed: those with a hit (about 2.7% of all), similar ones and a draw of the others.
KKLEB cytotox = cytotoxicity in KKLEB CF airway cells, primary screen, cytotoxicity control for CF NF-kB inhibitor project, cell-based, uHTS, fluorescence assay plates. KKLEB CF airway cells viability, ATPlite luminescence, overnight; active compounds read low; cells stimulated with P. aeruginosa culture filtrate. activity change (cytotoxicity), % at 5 µM. 360,000 compounds, 0.36% hits. AID 602141, 2011;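 active = corrected activity change at or below -50% at 5 µM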
Shn3 3UTR inh = reduction of Shn3 3'UTR firefly luciferase signal, primary screen, Schnurri-3 inhibitor project, cell-based, Clone20 osteoblasts, set 2 | Clone20 osteoblast Shn3 3'UTR firefly luciferase, 24 h | 360,000 compounds, 0.52% hits | inhibition, % at 12.5 µM;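 active = mean inhibition of at least 75% with every replicate also reaching 75%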
HIF-2a block = HIF-2a reporter inhibitors, primary screen, luminescence, 786-0 RCC cells | AID 624352, 2012 | 360,000 compounds, 0.72% hits | inhibition, % at 18.8 µM | 786-0 RCC cells HIF-2a reporter, luciferase luminescence, overnight;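 active = inhibition of the luminescence signal of 40% or more relative to plate controls, in a single-dose primary screen at 18.75 µM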
TRPM1 prom inh = inhibitors of MITF-dependent TRPM1 promoter reporter, primary screen, cell-based, SK-MEL-5, single point, luciferase; SK-MEL-5 TRPM1 promoter luciferase, 24 h; inhibition, % at 12.5 µM; 330,000 compounds, 0.83% hits;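 active = mean inhibition across replicates of 60% or more, whatever share of single replicates reaches that level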
CF NFkB inh = inhibitors of PAF-induced NF-kB signaling, primary screen, cell-based, GFP fluorescence, uHTS | KKLEB NF-kB-GFP reporter, GFP fluorescence overnight | inhibition, % at 5 µM | 360,000 compounds, 0.86% hits;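 active = at least 50% inhibition at 5 µM, scaled per plate between neutral and stimulator controls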;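 also: PAF is a Pseudomonas aeruginosa culture filtrate used as stimulus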
Peg3 prom inh-1 = Peg3 promoter-driven luciferase inhibitors, primary screen, cell-based, HeLa, luciferase luminescence. HeLa PEG-Prom luciferase reporter, overnight. inhibition, % at 20 µM. 360,000 compounds, 1.7% hits;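 active = inhibition of at least 50% at 20 µM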
Peg3 prom inh-2 = Peg3 promoter reporter inhibitors, retest, confirmation, cell-based, HeLa, luciferase reporter, single concentration; shares compounds with Peg3 prom inh-1; HeLa PEG-Prom luciferase reporter, luminescence, overnight; inhibition, % at 20 µM; 1,300 compounds, 84% hits; AID 602417, 2012;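 active = at 20 µM dose, 40% or more inhibition averaged across four replicates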
A number is an active result; - = inactive; . = no result shown.

SMILES | KKLEB cytotox | Shn3 3UTR inh | HIF-2a block | TRPM1 prom inh | CF NFkB inh | Peg3 prom inh-1 | Peg3 prom inh-2
CCOC(=O)CN(C(=O)c1snc(C(N)=O)c1N)C(C(=O)NCCC(C)C)c1ccc(C)cc1 (stereo unspecified) | - | - | - | . | - | - | .
COc1ccc(-c2cc(C(=O)Nc3ccccc3N3CCOCC3)c3ccccc3n2)cc1OC | - | - | - | - | - | 57.6 | 61.8
CCOC(=O)c1ccc2ncc(C(=O)OCC)c(NCCN(C)C)c2c1 | - | - | - | - | - | 55.0 | 55.3
O=C1NC(Cc2ccc(O)cc2)c2nc3ccc(F)cc3c(=O)n2-c2cc3ccccc3cc21 (stereo unspecified) | - | - | - | . | - | 54.1 | 60.0
CCOc1ccc(CNC(=O)c2cc3oc4ccccc4c3n2C)cc1 | - | - | - | - | - | - | .
O=C(O)c1ccccc1C(=O)Nc1ccccc1 | - | - | - | - | - | - | .
CCOC(=O)C1CCCN(C(=O)c2sc(-c3ccccc3)nc2C)CC1 (stereo unspecified) | - | - | - | . | - | - | .
CCN(CC)CCn1c2ccccc2c2cnc(N)c(C#N)c21 | - | - | - | - | - | 90.8 | 93.6
COc1ccc(C2CC=C(C(C)=O)CN2S(=O)(=O)c2ccc(Cl)cc2)cc1 (stereo unspecified) | - | - | - | . | - | - | .
Cc1ccc(C(=O)Nc2cc3ccccc3oc2=O)cc1 | - | - | 49.1 | 90.9 | - | 90.3 | 61.7
C[C@@H]1CCCCO[C@H](CN(C)C(=O)Nc2ccc3c(c2)OCO3)[C@@H](C)CN([C@H](C)CO)C(=O)c2cc(NS(=O)(=O)c3ccc(F)cc3)ccc2O1 | - | - | - | . | - | - | .
CC(C)C(=O)NC(=S)Nc1ccccc1N1CCN(C(=O)c2ccccc2)CC1 | - | - | - | - | - | 58.0 | 40.3
CCCn1nc(C(=O)Nc2nc(-c3ccccn3)cs2)c2ccccc2c1=O | - | - | - | - | - | 70.3 | 62.1
CC(C)CCCCCCCCCCCCC(=O)NCC(=O)NC1C(O)C(O)C(Nc2ncnc3nc[nH]c23)OC1C(O)CO (stereo unspecified) | - | 97.1 | 69.4 | 76.2 | 90.4 | 99.9 | 99.3
CCNC(=O)OCCC12CC3CC(CC(C3)C1)C2 | - | - | - | - | - | - | .
CC(C)CC(=NNC(=O)c1ccncc1)c1cc(Cl)ccc1O | - | 85.0 | - | - | - | 63.6 | 73.4
Cc1cc(C)c2nc(NNC(=O)c3ccc(S(=O)(=O)N4CC(C)CC(C)C4)cc3)sc2c1 (stereo unspecified) | - | 89.7 | - | 68.8 | - | 94.1 | 98.8
O=C(NCCc1ccccc1)c1cc(-c2ccccc2)c(N2CCOCC2)s1 | - | - | - | - | - | - | .
Nc1ncnc2c1ccn2[C@H]1CN(Cc2ccc(Cl)cc2)C[C@@H](CO)O1 | - | - | - | . | - | - | .
COCOCCn1cc(CN2CCS(=O)(=O)N(Cc3ccc(-c4ccc(Cl)c(Cl)c4)cc3)C(C(C)C)C2=O)nn1 (stereo unspecified) | - | 91 | - | . | - | 61 | 46
CCOc1cc(CNCCCN2CCOCC2)ccc1OCC(=O)Nc1cccc2ccccc12 | - | - | - | - | - | 50.2 | 64.4
C=C1CCC[C@]2(C)C[C@H]3OC(=O)C(CNCC(OC)OC)[C@H]3CC12 (stereo partly specified) | - | - | - | - | - | - | .
CC1CC(C)CN(CCCNC(=O)c2cc3c(s2)-c2ccccc2OC3)C1 (stereo unspecified) | - | - | - | - | - | - | .
COc1cccc(-n2nc(C(N)=O)c(O)cc2=O)c1 | - | - | - | - | - | - | .
O=C1C2C(c3ccccc3)CC=CC2[C@H](c2ccoc2)N1Cc1ccccc1 (stereo partly specified) | - | - | - | - | - | - | .
SMILES | KKLEB cytotox | Shn3 3UTR inh | HIF-2a block | TRPM1 prom inh | CF NFkB inh | Peg3 prom inh-1 | Peg3 prom inh-2
Cc1ccc2cc3c(N)c4c(C)ccc(C)c4nc3nc2c1 | - | - | - | - | - | 103.1 | 97.2
Cc1c(C(=O)Nc2ccc(S(=O)(=O)N(C)C3CCN(C)CC3)cc2)oc2c(Cl)cccc12 | - | - | - | 79.3 | - | 99.3 | 98.7
CC(=O)Nc1cc2ccccc2oc1=O | - | - | - | - | - | - | .
CCCCCCCCN1C(=O)[C@H](CC(=O)NCc2ccc(C)o2)C[C@@]2(C(=O)OCC)CCC=C12 | . | . | - | . | . | . | .
COc1ccccc1NC(=S)NC1CCCCCCCCCCC1 | - | - | - | - | - | 54.8 | 91.3
O=C(CCc1ccccc1)NC(NC(=S)Nc1ccc(Br)cc1)C(Cl)(Cl)Cl (stereo unspecified) | - | - | - | - | - | 53 | -
COc1ccc(-c2nc(NC(=O)c3n[nH]c(=O)c4ccccc34)sc2C)cc1 | - | - | - | - | - | 59.6 | 48.1
Cc1cc(C(=O)Nc2ccccc2)c(C)o1 | - | - | - | - | - | - | .
O=S(=O)(N[C@H]1C[C@@H](NS(=O)(=O)OCC(Cl)(Cl)Cl)C2CCCCC21)OCC(Cl)(Cl)Cl (stereo partly specified) | - | - | - | - | - | 60.9 | 83.7
CN1Cc2c(N3CCOCC3)nc3sc(C(=O)c4ccc(Br)cc4)c(N)c3c2CC1(C)C | - | . | - | . | - | 80.0 | 96.8
Nc1ccc(-c2nc3ccc(C(=O)O)cc3s2)cc1 | - | - | 87.6 | 114.7 | - | 100.9 | 93.8
Cc1cccnc1C(NC(=O)C1CCN(Cc2ccc(Oc3ccccc3)cc2)CC1)c1ccc(F)cc1 (stereo unspecified) | - | - | - | . | - | - | .
CCOc1ccc2[nH]c3c(NCCc4ccc(OC)c(OC)c4)ncnc3c2c1 | - | - | - | - | - | 66.1 | 65.5
COC(=O)c1c(NC(=O)c2ccccc2)sc2c1CC(C)(C)NC2(C)C | - | - | - | - | - | - | .
O=C(CC(C(=O)c1ccccc1)c1ccccc1)c1ccccc1 (stereo unspecified) | - | - | - | - | - | - | .
COc1cc(CNc2ncnc3c2ncn3[C@H]2CN(Cc3ccccc3)C[C@@H](COC(C)=O)O2)cc(OC)c1OC | - | - | - | . | - | - | .
CN(C)CCCNC(=O)c1ccccn1 | - | - | - | - | - | - | .
c1ccc(CN=C(NCc2ccccc2)NCc2ccccc2)cc1 | - | 83.4 | - | - | - | 89.8 | 88.4
O=C(Nc1cccc2c1CCCC2)c1cc(C2CCCCN2S(=O)(=O)c2cccs2)on1 (stereo unspecified) | - | - | - | . | - | - | .
O=C(CNc1ccccc1)N/N=C/c1ccc([N+](=O)[O-])o1 | - | - | - | - | - | - | .
COc1ccc(-n2nc(C(=O)Nc3ccc(OC)c(OC)c3)c3c4ccccc4n(C)c3c2=O)cc1 | -59.7 | - | - | - | 64.3 | 61.6 | -
Nc1nc(N)nc(-c2ccccc2O)n1 | - | - | - | - | - | - | .
Cc1cc(O)cc2c(=O)c3ccccc3sc12 | - | - | - | - | - | - | .
